Data as given in PubChem BioAssay (Tox21).
Results filed as inconclusive are left out. Values without a mark were called inactive. The source made the active and inactive calls. Unless noted, calls follow the shape of the dose curve; as a rule, active = well fitted cell-killing curve with a large enough effect in the repeat runs; inconclusive = weak or mixed curves, or effect the other way; inactive = no such curve, though single readings can be large or run the other way.

Test: qHTS assay for small molecule activators of the heat shock response signaling pathway - cell viability counter screen (AID 743209); also: nearly all actives have a fitted effect of over 50% in size
Details: HSE-bla HeLa viability, CellTiter-Glo luminescence, 5 h; series mostly up to 62.6 µM; activity change, negative = cytotoxicity: at the top concentration
How it was run: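 Quantitative HTS format, Tox21 10K library. HeLa cells carrying an HSE-driven beta-lactamase reporter were treated 5 h at 37 C, then assessed for viability by CellTiter-Glo luminescence.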
% is scaled to controls: 0 for no effect and ±100 for the full control effect; potency is read from the fitted curve at half-maximal effect.

| Compound | activity change, negative = cytotoxicity | Potency |
| --- | --- | --- |
| C[n+]1ccn(Cc2ccccc2)c1 | -7.28% |  |
| CCCN(CCC)c1c([N+](=O)[O-])cc(C(F)(F)F)c(N)c1[N+](=O)[O-] |  | 34.6 µM (active) |
| CCc1oc2ccccc2c1C(=O)c1cc(Br)c(O)c(Br)c1 | -19.5% |  |
| CSc1ccc2c(c1)C(N1CCN(C)CC1)Cc1ccccc1S2 (stereo not drawn) | -8.7% |  |
| Oc1ccc(Cl)cc1Sc1cc(Cl)ccc1O |  | 38.8 µM (active) |
| CCOc1nc2cccc(C(=O)OC(C)OC(=O)OC3CCCCC3)c2n1Cc1ccc(-c2ccccc2-c2nn[nH]n2)cc1 (stereo not drawn) |  | 13.8 µM (active) |
| Fc1ccc([C@@H]2CCNC[C@H]2COc2ccc3c(c2)OCO3)cc1 | 10% |  |
| O=CC=C(c1ccccc1)c1ccccc1 | -16.7% [at 81.1 µM] |  |
| CCOC(=O)/C=C(C)/C=C/C=C(C)/C=C/c1c(C)cc(OC)c(C)c1C | -18.2% |  |
| O=c1c(-c2ccccc2)c1-c1ccccc1 | 12.8% |  |
| O=C(Nc1cccc([N+](=O)[O-])c1)c1cc2ccccc2cc1O | -3.04% |  |
| COc1ccc(CN2CCN(C(c3ccc(F)cc3)c3ccc(F)cc3)CC2)c(OC)c1OC | -10.9% |  |
| C/C=C1/C(=O)C[C@H]2[C@@H]3CCC4=CC(=O)CC[C@]4(C)[C@H]3CC[C@]12C | 2.52% |  |
| COc1c(C)c2c(c(O)c1C/C=C(\C)CCC(=O)O)C(=O)OC2 | -4.03% |  |
| Cc1cc2c(cc1C(F)(F)F)N(C(=O)Nc1ccc(Oc3cccnc3C)nc1)CC2 | -8.93% |  |
| O=C1CCCCCN1SSN1CCCCCC1=O | -14.7% |  |
| Cc1cc(N)c(S(=O)(=O)O)cc1Cl | 15.7% [at 81.1 µM] |  |
| CN1CCC(Nc2ncc3ncnc(Nc4ccc(F)c(Cl)c4)c3n2)CC1 | -1.27% |  |
| OCc1c[nH]c2ccccc12 | -17.7% [at 81.1 µM] |  |
| O=C(NOCC1CC1)c1ccc(F)c(F)c1Nc1ccc(I)cc1Cl |  | 29.8 µM (active) |
| N#CSc1ccc(N)c([N+](=O)[O-])c1 | -21.8% [at 81.1 µM] |  |
| NC(=O)N1C(=O)C(C(=O)c2cc(Cl)cs2)c2cc(F)c(Cl)cc21 (stereo not drawn) | -16.1% |  |

Test: qHTS assay for small molecule activators of the heat shock response signaling pathway (AID 743210; active = well fitted activation curve with a large enough effect in the signal ratio in the repeat runs, with a control signal flat, not every such curve was filed as active; the % refers to the signal ratio;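 as to activation: HeLa cells with beta-lactamase reporter driven by heat shock elements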)
Details: HeLa HSE-bla reporter, beta-lactamase ratio, 5 h; series mostly up to 62.6 µM; activation: at the top concentration
How it was run: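 Quantitative high-throughput format using an engineered HeLa line in which heat shock response elements drive beta-lactamase; after 5 h with compound, cells received a B/G FRET substrate and fluorescence was read.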

| Compound | activation | Potency |
| --- | --- | --- |
| C[n+]1ccn(Cc2ccccc2)c1 | -0.199% |  |
| CCN(CC)CCNC(=O)c1c(C)[nH]c(/C=C2\C(=O)Nc3ccc(F)cc32)c1C | -0.725% |  |
| CSc1ccc2c(c1)C(N1CCN(C)CC1)Cc1ccccc1S2 (stereo not drawn) | 4.54% |  |
| O=C1c2ccccc2Cc2ccccc21 | 0.305% [at 81.1 µM] |  |
| Fc1ccc([C@@H]2CCNC[C@H]2COc2ccc3c(c2)OCO3)cc1 | 5.5% |  |
| COc1ccc(CN2CCN(C(c3ccc(F)cc3)c3ccc(F)cc3)CC2)c(OC)c1OC | -0.621% |  |
| C/C=C1/C(=O)C[C@H]2[C@@H]3CCC4=CC(=O)CC[C@]4(C)[C@H]3CC[C@]12C |  | 28.5 µM (active) |
| CCCCCCOC(=O)c1ccc(O)cc1 | 4.17% |  |
| COc1c(C)c2c(c(O)c1C/C=C(\C)CCC(=O)O)C(=O)OC2 | -0.204% |  |
| Cc1cc(N)c(S(=O)(=O)O)cc1Cl | -1.29% [at 81.1 µM] |  |
| CN1CCC(Nc2ncc3ncnc(Nc4ccc(F)c(Cl)c4)c3n2)CC1 |  | 13.9 µM (active) |
